Reference: PubChem BioAssay AID493208 (National Center for Advancing Translational Sciences (NCATS), 2011)
About 340 (0.77%) of roughly 44,000 compounds were called active. Another 5% or so got no clear call; they are omitted. This is one part of a sample in which actives are shown more often than they occur. The call rests on the fitted dose curve; in most records, active means well fitted inhibition curve with a large enough effect; inconclusive means small, poorly fitted or top-dose-only effect; inactive means flat fitted curve, though single readings scatter.

Test: Acumen qHTS Assay for Inhibitors of the mTORC1 Signaling Pathway in MEF (Tsc2-/-, p53-/-) Cells: Sytravon; further: nearly all actives have a fitted effect of over 50% in size
Conditions: phospho-rpS6 immunofluorescence/PI, 24 h; series mostly up to 38.3 µM; activity change, negative = inhibition: at the top concentration
Excerpt: NIH Molecular Libraries Probe Production Centers Network [MLPCN] NIH Chemical Genomics Center [NCGC] MLPCN Grant: NS059428-01 Assay Submitter (PI): Blenis, John; Hoffman, Greg; Harvard University NCGC Assay Overview: The mammalian target of rapamycin (mTOR) is an intracellular serine/threonine kinase Aberrant regulation of mTOR signaling plays a causative role in a number of human diseases, including cancer, benign tumors such as lymphangioleiomyomatosis (LAM) and Tuberous Sclerosis Complex (TSC), and metabolic diseases such as diabetes and obesity. This project aims to identify inhibitors of ribosomal protein S6 (rpS6) phosphorylation. The phosphorylation of rpS6 is a key event downstream of mTOR activation. The assay uses a phospho-specific antibody of phospho-rpS6 to detect inhibitors of mTOR activation. Mutations in the Tsc1 and Tsc2 genes are the underlying genetic lesions responsible for TSC, causing constitutive activation of the mTORC1 pathway and leading to profound effects on cell metabolism. Aberrant metabolism in cancer has recently received significant attention as a target to develop therapeutic agents in the treatment of cancer.1 As Tsc2-/- cells have lost the ability to respond to energy and growth factor deprivation, these cells are unable to properly down regulate cellular biosynthetic processes in response to metabolic stress, and are thus extremely sensitive to glucose deprivation-induced death.2 A central goal of this project is to explore the unique cell survival and metabolic properties of cells with Tsc1 or Tsc2 by screening for compounds that selectively target the Tsc2-/- MEFs by screening both Tsc2-/- and WT MEF cell lines. We hope to better understand these aspects of TSC physiology in order to exploit them for therapeutic benefit.
NCGC Acumen Assay Protocol Summary: For quantitative high throughput analysis of mTORC1 signaling, we developed a cell-based assay for immuno-fluorescence based detection of rpS6 phosphorylation on the Acumen Explorer that will be used a platform for the primary small molecule screen. Mouse embryonic fibroblasts (MEFs) are cultured in 1536-well plates using DMEM + 10% FBS. Twenty-four hrs after plating, test compounds (solubilized in DMSO) are delivered and incubated with the cells for 24 hrs at 37 degree Celsius. Following the incubation, media with compound is aspirated and the cells are fixed in 4% paraformaldehyde (PFA) containing PBS + 0.2% TX-100. Next, PFA is aspirated, cells are washed two times with PBS plus 0.2% TX-100 and the cells are blocked for 1 hr at room temperature (blocking buffer: LiCOR Blocking Buffer plus 0.2% TX-100). […] Cells are washed two times with PBS plus 0.2% TX-100, and stained with 10 uM propidium iodide (PI) for 20-25 minutes for cell number measurement (1:500 dilution of Hoescht staining is also added for IN Cell imaging). The plates are scanned on the Acumen Explorer laser scanning instrument (TTP Labtech) using the 488nm laser for simultaneous excitation of the Alexa-488 and PI. […] The normalized phospho-S6 staining is calculated as the ratio of the integrated Alexa 488 intensity divided by the integrated PI intensity for the single concentration rapamycin control (7.5 nM) and DMSO columns. […] Inhibition of the pathway is defined based on the normalized phospho-S6 intensity in rapamycin treated cells. Active cells are defined as those with a normalized phospho-S6 staining above this threshold, and each treatment is reported as the % positive cells in the well, where thresholds are defined by selecting wells with the highest and lowest signal and differentiating between the % non-active and % active populations. In addition to the pathway specific phospho-S6 endpoint, the number of PI stained cells from the Acumen is recorded as a measure of cell viability. The primary screen was performed with a MEF cell line in a defined genetic background, Tsc2-/-, p53-/- cell line stably transfected with an empty vector control (Tsc2-/- MEF).

Structure (SMILES)	activity change, negative = inhibition
CCN(C(=O)Cn1cc(S(=O)(=O)N2CCN(c3ccccc3F)CC2)c2ccccc2c1=O)c1ccc(C)c(C)c1	3.33% (inactive)
Fc1ccc(Nc2nc(SCc3ccccc3Cl)nc3ccccc23)cc1	3.14% (inactive)
CCCCOc1ccc(Cn2c(=O)oc3ccc(C)cc32)cc1OC	-1.14% (inactive)
CSc1oc(-c2cccs2)nc1S(=O)(=O)c1ccc(Br)cc1	2.88% (inactive)
CCOc1ccc(N(CC)C(=O)c2cc3c(=O)oc4ccccc4c3s2)cc1	3.16% (inactive)
CN(C)CCN(Cc1ccccc1)S(=O)(=O)c1csc(C(N)=O)c1	3.82% (inactive)
Cc1cc(NC(=O)c2cccc(Cl)c2)ccc1-c1cc2ccccc2oc1=O	1.45% (inactive)
COc1ccc(-c2nnc(SCC(=O)Nc3ccc(C(C)C)cc3)nc2-c2ccc(OC)c(OC)c2)cc1OC	-3.8% (inactive)
CCc1ccc(C(=O)CC2(O)C(=O)N(CCc3ccccc3)c3ccc(Br)cc32)cc1 (stereo not drawn)	-7.15% (inactive)
O=C(c1cnn(-c2ccc(F)cc2)c1-n1cccc1)N1CCN(c2ccc(F)cc2)CC1	-7.02% (inactive)
O=C1OC(C(=O)Nc2cccc(Br)c2)Cc2ccccc21 (stereo not drawn)	-3.38% (inactive)
CCCCC(CC)CNC(=O)C1CCN(S(=O)(=O)c2cccc3nsnc23)CC1 (stereo not drawn)	2.77% (inactive)
COc1ccccc1NC(=O)c1cc(S(=O)(=O)NCCc2ccccc2)ccc1F	-4.31% (inactive)
COc1ccc(NC(=O)c2cnc(Nc3ccc(C)c(Cl)c3)c3ccccc23)cc1OC	0.723% (inactive)
Cc1ccc(-c2cn3c(n2)sc2cc(C(=O)NCCCc4ccccc4)ccc23)cc1	5.23% (inactive)
Cc1nn2c(=O)cc(COC(=O)c3ccccc3NC(=O)COc3ccccc3C)nc2s1	10.8% (inactive)
CCOC(=O)c1ccc(NC(=O)c2nc(SCc3ccc(F)cc3)ncc2Cl)cc1	-6.5% (inactive)

Structure (SMILES)	activity change, negative = inhibition
CCc1ccc(NC(=O)c2cc3c(=O)n(Cc4cccnc4)ccc3nc2C)cc1	-1.59% (inactive)
CCOc1ccccc1C(=O)NCC(c1ccc(N(C)C)cc1)N1CCCC1 (stereo not drawn)	0% (inactive)
CCOc1ccc(CCNC(=O)Cn2nc(CC)n3c(cc4sc(CC)cc43)c2=O)cc1OCC	-8.12% (inactive)
COc1ccc(N(CC(=O)NCCc2ccc(Cl)cc2)S(=O)(=O)c2c(C)nn(C)c2C)cc1	-13.3% (inactive)
CCOc1ccc(CNC(=O)c2ccc(CS(=O)c3ccccc3)o2)cc1 (stereo not drawn)	3.66% (inactive)
O=C(/C=C/c1cn(CC(O)CN2CCc3ccccc32)c2ccccc12)c1ccc(Br)cc1 (stereo not drawn)	-17.5% (inactive)
CCOC(=O)c1nc(Nc2ccc(C(=O)OC)cc2)c2ccccc2n1	-14.8% (inactive)
O=C(Cc1ccc(Cl)cc1)Nc1ccc2nn(-c3ccc(Cl)cc3)nc2c1	-7.33% (inactive)
Cc1ccc(OCC(=O)Nc2ccc(OCc3cc(=O)n4c(C)csc4n3)cc2)cc1C	-25% (inactive)
CCOc1ccccc1NC(=O)C1=C(C)Nc2ncnn2C1c1ccc(NC(C)=O)cc1 (stereo not drawn)	-2.65% (inactive)
Cn1nnnc1SCCCNCc1ccc(Cl)cc1	-9.59% (inactive)
CCOC(=O)c1cc(-c2ccccc2)n(-c2cccc(C(=O)Nc3cc(OC)cc(OC)c3)c2)c1C	-1.51% (inactive)
COc1cc(C(=O)Nc2ccc(OCc3cc(=O)n4cc(C)sc4n3)cc2)cc(OC)c1OC	-6.16% (inactive)
CCC(C)NC(=O)Cn1c(=O)n(-c2ccc(Cl)cc2)c(=O)c2c3c(sc21)CCCC3 (stereo not drawn)	7.38% (inactive)
CCOC(=O)c1ccc(CN(Cc2ccccc2)S(=O)(=O)c2ccc(Cl)cc2)cc1	-9.2% (inactive)
Cc1ccc(Cn2c(C)c3cnn(CC(=O)NCc4ccccc4)c(=O)c3c2C)cc1	-12.7% (inactive)
